Compound activity deposited in PubChem BioAssay by Broad Institute.
miR-122 inh: activators of miR-122 sensor in Huh7 cells. Huh7 psiCHECK-miR122 Renilla luciferase sensor, 48 h. activation, % at 12.5 µM. 340,000 compounds, 0.14% hits. AID 623901;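 active = mean activation of 30% or more, with every replicate also reaching 30%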;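 note: 0% = median of neutral control wells and 100% = median of positive control wells; higher luciferase signal means stronger suppression of miR-122 activity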
An asterisk follows results filed as active. The full list was thinned out, with hits kept by preference.

SMILES	miR-122 inh
CCCC#Cc1cnc2c(c1)C(=O)N([C@H](C)CO)C[C@H](C)[C@H](CN(C)C(=O)C1CC1)O2	-12
C[C@@H]1CN([C@H](C)CO)C(=O)c2cc(C#CC3(O)CCCC3)cnc2O[C@H]1CN(C)C(=O)C1CCCCC1	-4
CCCNC(=O)N(C)C[C@H]1Oc2ncc(C#C[C@@H](C)O)cc2C(=O)N([C@H](C)CO)C[C@H]1C	5
CCC(=O)N1[C@H](CN(C)C(C)=O)[C@H](c2ccc(-c3cccnc3)cc2)[C@@H]1CO	43*
COc1ccc(-c2c(C)nn3c(N)c(-c4ccccc4)cnc23)cc1OC	45*
Cc1cc(C)cc(NS(=O)(=O)c2ccc(NC(=S)NC(=O)c3cccs3)cc2)c1	-133
Cc1nn(C)cc1NC(=O)C[C@@H]1CC[C@H]2[C@@H](COc3ccc(NC(=O)Nc4cccc(Cl)c4)cc3C(=O)N2C)O1	48*
C[C@H]1CN([C@@H](C)CO)C(=O)c2cc(Br)cnc2O[C@@H]1CN(C)Cc1cccc(F)c1	0
NC(=O)C1CCN(C2=C(Cl)C(=O)c3ccccc3C2=O)CC1	70*
COc1cccc(-c2cnc3c(c2)C(=O)N([C@H](C)CO)C[C@@H](C)[C@@H](CN(C)Cc2cccnc2)O3)c1	2
COc1ccc(NC(=O)COC(=O)CCCc2c[nH]c3ccccc23)cc1	36*
C[C@H](CO)N1C[C@H](C)[C@H](CN(C)C(=O)Cc2ccccc2)Oc2ncc(C#CC3(O)CCCC3)cc2C1=O	4
CCCN(C)C[C@@H]1Oc2ncc(/C=C/c3ccccc3)cc2C(=O)N([C@H](C)CO)C[C@@H]1C	4
C[C@@H]1CN([C@@H](C)CO)S(=O)(=O)c2ccc(-c3ccccc3)cc2O[C@@H]1CN(C)C(=O)CC1CC1	7
C[C@H](CO)N1C[C@H](C)[C@@H](CN(C)CC2CCOCC2)Oc2ncc(-c3ccc(C#N)cc3)cc2C1=O	-4
CCC(=O)Nc1ccc2c(c1)C(=O)N(C)C[C@@H](OC)[C@@H](C)CN(Cc1ccccc1OC)[C@@H](C)CO2	-6
CCCNC(=O)N(C)C[C@@H]1Oc2cc(C#CC(C)C)ccc2S(=O)(=O)N([C@H](C)CO)C[C@@H]1C	-9
C[C@H](CO)N1C[C@H](C)[C@@H](CN(C)C(=O)C2CCCCC2)Oc2ncc(C#CCc3ccccc3)cc2C1=O	-36
Cc1ccc(S(=O)(=O)N(C)C[C@@H]2Oc3ncc(C#Cc4cccc(F)c4)cc3C(=O)N([C@H](C)CO)C[C@@H]2C)cc1	13
CCN(CC)CCNC(=O)c1ccc(NC(=O)c2cn(-c3ccc(F)cc3)nc2-c2cccc(OC)c2)cc1	68*
CCC(=O)N1C[C@@H](C)[C@@H](OC)CN(C)C(=O)c2ccc(NS(C)(=O)=O)cc2OC[C@H]1C	-2
C[C@H](CO)N1C[C@H](C)[C@H](CN(C)C(=O)C2CC2)Oc2ncc(-c3cccnc3)cc2C1=O	-9
COc1cccc(C#Cc2cnc3c(c2)C(=O)N([C@H](C)CO)C[C@H](C)[C@@H](CN(C)C(=O)C2CCCCC2)O3)c1	-7
COc1cccc(NC(=O)N(C)C[C@H]2Oc3ncc(C#Cc4cccnc4)cc3C(=O)N([C@H](C)CO)C[C@H]2C)c1	3
O=S(=O)(Nc1ccncc1)c1ccc(Cl)cc1	-119
SMILES	miR-122 inh
COCC(=O)N(C)C[C@H]1Oc2cc(C#CC3CC3)ccc2S(=O)(=O)N([C@H](C)CO)C[C@@H]1C	-2
C[C@@H]1CN([C@@H](C)CO)C(=O)c2cc(-c3ccccc3F)cnc2O[C@@H]1CN(C)C(=O)C1CCCCC1	-11
CCC(=O)N(C)C[C@@H]1Oc2ncc(C#Cc3cccnc3)cc2C(=O)N([C@@H](C)CO)C[C@H]1C	0
CCC(=O)N(C)C[C@@H]1Oc2ncc(C#C[C@H](C)O)cc2C(=O)N([C@@H](C)CO)C[C@H]1C	-1
CN1C(=O)c2cc(NC(=O)c3ccc(C(F)(F)F)cc3)ccc2OC[C@@H]2O[C@@H](CC(=O)NC3Cc4ccccc4C3)CC[C@@H]21	55*
C[C@H]1CN([C@@H](C)CO)C(=O)c2cc(C#Cc3ccccn3)cnc2O[C@H]1CN(C)C(=O)CCN1CCCCC1	2
C[C@@H]1CN([C@H](C)CO)C(=O)c2cc(/C=C/c3ccccc3)cnc2O[C@H]1CN(C)C(=O)Nc1ccccc1F	3
C[C@@H]1CN([C@@H](C)CO)S(=O)(=O)c2ccc(-c3ccccc3)cc2O[C@@H]1CN(C)C(=O)c1ccc2c(c1)OCO2	44*
CCCN1C[C@@H](C)[C@H](OC)CN(C)C(=O)c2ccc(NC(=O)COC)cc2OC[C@@H]1C	-9
CCc1ccc(-c2cc(C(=O)NCc3ccccn3)c3ccccc3n2)cc1	-148
COc1ccc(S(=O)(=O)N2CC[C@@H]3[C@@H](CO)N(C)c4ccc(-c5ccc(F)cc5)cc4[C@@H]32)cc1	-196
COc1ccccc1-c1cnc2c(c1)C(=O)N([C@@H](C)CO)C[C@@H](C)[C@H](CN(C)Cc1ccccc1)O2	-1
CO[C@@H]1CN(C)C(=O)c2ccc(NC(=O)Nc3cccc(F)c3)cc2OC[C@@H](C)N(C)C[C@@H]1C	0
